The supplement of paper PMC6992640
± gives the standard deviation of the averaged measurements.

How the values were obtained:
Assay in all cases: cell viability (% of vehicle); higher = less cytotoxic
Settings in all cases: 10 µM; 72 h
HCI01 = test system: HCI01 (cells of a triple-negative basal-like breast cancer xenograft)
HCI03 = test system: HCI03 (cells of an ER-positive luminal breast cancer xenograft)
HCI09 = test system: HCI09 (cells of a triple-negative luminal androgen receptor type breast cancer xenograft)
HCI11 = test system: HCI11 (cells of an ER-positive luminal breast cancer xenograft)
HCI13 = test system: HCI13 (cells of an ER-positive luminal breast cancer xenograft)
HCI16 = test system: HCI16 (cells of a triple-negative basal-like breast cancer xenograft)
UCD52 = test system: UCD52 (cells of a triple-negative basal-like breast cancer xenograft)
WHIM2 = test system: WHIM2 (cells of a triple-negative basal-like breast cancer xenograft)
WHIM30 = test system: WHIM30 (cells of a triple-negative basal-like breast cancer xenograft)
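Also: PDX cells carrying CMV promoter-driven luciferase, viability read as total photon flux per second by IVIS imaging following D-luciferin, vehicle control 0.1% DMSO.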

| Structure (SMILES) | cell viability (HCI01) | cell viability (HCI03) | cell viability (HCI09) | cell viability (HCI11) | cell viability (HCI13) | cell viability (HCI16) | cell viability (UCD52) | cell viability (WHIM2) | cell viability (WHIM30) |
| --- | --- | --- | --- | --- | --- | --- | --- | --- | --- |
| Br.COc1ccc2c3c1O[C@H]1C[C@@H](O)C=C[C@@]31CCN(C)C2 [Galanthamine HBr] | 113 ± 6.7 | 102 | 97.02 ± 0.17 | 93.2 | 80.4 ± 8.2 | 73.8 | 97.8 ± 2.6 | 79.7 ± 12 | 118 ± 24 |
| CC(C)(C)N.CCCC(NC(C)C(=O)N1C(C(=O)O)CC2CCCCC21)C(=O)OCC (stereo not drawn) [Perindopril Erbumine] | 84.9 ± 13 | 101 | 95.1 ± 11 | 93.5 | 129 ± 5.6 | 108 | 72.44 ± 0.41 | 98.2 ± 1.5 | 114 ± 28 |
| CC(=O)SC1CC2=CC(=O)CCC2(C)C2CCC3(C)C(CCC34CCC(=O)O4)C12 (stereo not drawn) [Spironolactone] | 109 ± 2.6 | 114 | 73.8 ± 9.1 | 110 | 75.9 ± 6.1 | 64.2 | 79.7 ± 14 | 88.8 ± 8.7 | 113 ± 10 |
| NC1CCCCC1N.O=C([O-])C(=O)[O-].[Pt+2] (stereo not drawn) [Oxaliplatin] | 97.5 ± 3.3 | 108 | 75.7 ± 30 | 114 | 89 ± 12 | 118 | 137 ± 9.3 | 108 ± 14 | 154 ± 2 |
| CC(C)CC(N)=O [Isovaleramide] | 103 ± 22 | 132 | 97.6 ± 3.4 | 98.5 | 104 ± 13 | 94.6 | 99.9 ± 2 | 98.5 ± 13 | 96.1 ± 7.9 |
| CCCC(CCC)C(=O)O.CCCC(CCC)C(=O)[O-].[Na+] [Divalproex Sodium] | 112 ± 1.5 | 116 | 96.4 ± 23 | 111 | 114 ± 41 | 94.5 | 86.1 ± 2.9 | 80.1 ± 16 | 90.4 ± 14 |
| CC(C)(OCc1nn(Cc2ccccc2)c2ccccc12)C(=O)O [Bindarit] | 86.5 ± 68 | 133 | 95.7 ± 2.3 | 86.6 | 136 ± 0.14 | 117 | 83.1 ± 3.1 | 110 ± 19 | 149 ± 27 |
